Screening results deposited in PubChem by several laboratories.
CYP2C19 activ = human CYP2C19 activators, primary screen, biochemical, luminescence | activation factor at 5 µM | AID 1025, 2008 | recombinant CYP2C19, luciferin-H EGE luminescence; hits give high values; 0 = fully inhibited enzyme, 1 = untreated enzyme | 96,000 tested, under 10 active;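 active means activation factor of at least 2 at 5 µM in the primary screen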;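 further: 0 = wells with 2.5 mM tranylcypromine and 1 = vehicle-only wells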
Target sequence (P33261 whole entry, looked up): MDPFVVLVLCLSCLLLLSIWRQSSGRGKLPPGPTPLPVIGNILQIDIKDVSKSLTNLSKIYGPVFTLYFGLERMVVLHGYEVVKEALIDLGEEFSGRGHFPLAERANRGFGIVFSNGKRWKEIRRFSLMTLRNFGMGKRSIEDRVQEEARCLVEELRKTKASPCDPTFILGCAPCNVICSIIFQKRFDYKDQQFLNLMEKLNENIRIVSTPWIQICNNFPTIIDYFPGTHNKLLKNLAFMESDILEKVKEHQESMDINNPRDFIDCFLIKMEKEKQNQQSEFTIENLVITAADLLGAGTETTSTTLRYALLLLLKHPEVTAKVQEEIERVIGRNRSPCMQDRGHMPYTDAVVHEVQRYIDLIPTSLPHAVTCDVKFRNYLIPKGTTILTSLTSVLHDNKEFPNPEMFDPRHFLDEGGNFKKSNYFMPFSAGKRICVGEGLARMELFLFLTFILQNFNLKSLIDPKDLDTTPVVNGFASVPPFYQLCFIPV
CYP2C9 inh = blockers of cytochrome P450 2C9 activity – biochemical, luminescence, ADME assay, primary screen; P11712; CYP2C9 Supersomes, luciferin-H conversion; inhibition, % at 5 µM; actives 20% (n = 96,000); AID 777, 2007;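 active means blocking of liver enzyme CYP2C9 beyond about 50% at 5 µM, limit read from the data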
Cav3 T inh = Cav3.2 calcium influx blockers – cell-based, Fluo-4 calcium fluorescence, FDSS, MLSMR library, primary screen; Voltage-dependent T-type calcium channel subunit alpha-1H (Homo sapiens), O95180; Cav3.2-expressing cells; hits give low values; B-score at 10 µM; actives 4% (n = 100,000);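 active means single-dose well whose peak fluorescence ratio is a statistical outlier from its plate by either plate-standardised score or position-corrected B-score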
CYP2C19 inhib = blockers of cytochrome P450 2C19 activity – biochemical, luminescence, ADME assay, primary screen. CYP2C19 Supersomes, luciferin-H EGE luminescence, 30 min. inhibition, % at 5 µM. actives 21% (n = 96,000);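 active means CYP2C19 inhibition above a set limit at 5 µM in the primary screen, cut at about 50% in these data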;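 further: plate controls were negative control wells for no effect and 2.5 mM tranylcypromine positive control for full effect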
CYP2C9 act = human CYP2C9 activators, primary screen, biochemical, luminescence | Cytochrome P450 2C9 (Homo sapiens), P11712 | recombinant CYP2C9, luciferin-H conversion; hits give high values; factor 1 = untreated enzyme, 0 = blocked | activation factor at 5 µM | actives 1.4% (n = 96,000);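 active means activation factor of 2 or more for CYP2C9 at a 5 µM dose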;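 further: 0 = sulfaphenazole-blocked wells and 1 = vehicle-only wells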
* = called active by the depositor. Sampled rows, rich in hits. Any-hit rate of the full collection: about 27%.

Screening COc1ccccc1Nc1nc(C2(C)CCC(=O)O2)cs1 (stereo not given) returned CYP2C19 activ 0.2, CYP2C9 inh 38.9, Cav3 T inh 0.411, CYP2C19 inhib 81.4* and CYP2C9 act 0.6.
Screening CCOc1ccc(-n2c(SC(C)C)nc3c(c2=O)SCC3)cc1 returned CYP2C19 activ 0.7, CYP2C9 inh 42.2, Cav3 T inh -1.99, CYP2C19 inhib 31.6 and CYP2C9 act 0.6.
CC(C)c1nnc(NC(=O)CSc2ccccc2)s1 was read as CYP2C19 activ 0.4, CYP2C9 inh 62.3*, Cav3 T inh -1.04, CYP2C19 inhib 63.3* and CYP2C9 act 0.4.
`O=C(NCc1nc2ccccc2[nH]1)C1=C[C@H](c2csc3ccccc23)C[C@H](OCc2ccc(CO)cc2)O1` gave Cav3 T inh -2.06.
Screening CCn1nc(C(=O)OCC(=O)c2cc(C)n(Cc3cccs3)c2C)c2ccccc2c1=O returned CYP2C19 activ 0.2, CYP2C9 inh 39.6, Cav3 T inh -4.51, CYP2C19 inhib 79.9* and CYP2C9 act 0.6.
Screening CCN(CC)c1ccc(C2C(C(=O)OCCOC)=C(C)NC3=C2C(=O)CC(C)(C)C3)cc1 (stereo not given) returned CYP2C19 activ 0.7, CYP2C9 inh 19.2, Cav3 T inh -0.015, CYP2C19 inhib 30.3 and CYP2C9 act 0.8.
Screening O=S(=O)(c1ccccc1Cl)N1CCC(O)(c2ccc3c(c2)OCO3)CC1 returned CYP2C19 activ 0, CYP2C9 inh -54.1, Cav3 T inh -1.01, CYP2C19 inhib 97.1* and CYP2C9 act 1.5.
Screening COCC(C)n1c(C)cc(C(=O)COC(=O)c2ccc(N3CCCC3=O)cc2)c1C (stereo not given) returned CYP2C19 activ 0.9, CYP2C9 inh 2.0, Cav3 T inh 0.974, CYP2C19 inhib 13.0 and CYP2C9 act 1.
Screening COC(=O)[C@@H]1[C@@H](C#N)C2(c3ccccc3-c3ccccc32)N(c2ccc(Cl)cc2)N1C#N returned Cav3 T inh -0.184.
For CC(=O)N1CCN(c2ccccc2NC(=O)c2cc(Br)ccc2Cl)CC1 the results were CYP2C19 activ 0.6, CYP2C9 inh 59.2*, Cav3 T inh 1.22, CYP2C19 inhib 36.1 and CYP2C9 act 0.4.
Cc1ccc(C(C(=O)NC2CCCCC2)N(Cc2ccco2)C(=O)Cn2cnc3ccccc32)cc1 (stereo not given) was read as Cav3 T inh -5.15*.
COc1ccc(OC)c(C2C3=C(CCCC3=O)NC3=C2C(=O)CCC3)c1 was read as CYP2C19 activ 1, CYP2C9 inh -6.1, Cav3 T inh 0.0379, CYP2C19 inhib 2.1 and CYP2C9 act 1.1.
`O=C(CN1C(=O)CSC1=O)Nc1ccccc1F` gave CYP2C19 activ 1, CYP2C9 inh 11.2, Cav3 T inh -2.42, CYP2C19 inhib 1.4 and CYP2C9 act 0.9.
O=C(c1ccccc1)c1nn(-c2ccc(Cl)cc2)cc1C(=O)c1cc2ccccc2oc1=O was read as CYP2C19 activ 0.7, CYP2C9 inh 67.2*, CYP2C19 inhib 26.3 and CYP2C9 act 0.3.
For CC(C)C[C@H]1COCCS(=O)(=O)N1Cc1cccc(F)c1 the results were Cav3 T inh 0.015.
`O=S(=O)(NC1CCCCC1)c1ccc(Br)cc1` gave CYP2C19 activ 0.2, CYP2C9 inh 26.0, Cav3 T inh -1.52, CYP2C19 inhib 79.8* and CYP2C9 act 0.7.
COC(=O)c1c(NC(=O)C2CC=CCC2C(=O)O)sc(C)c1C (stereo not given) was read as CYP2C19 activ 0.8, CYP2C9 inh 71.2*, Cav3 T inh 0.464, CYP2C19 inhib 20.6 and CYP2C9 act 0.3.
`Cc1ccc(NC(=O)N2CCC(c3nc4c(nnn4Cc4cccc(Cl)c4)c(=O)[nH]3)CC2)cc1` gave CYP2C19 activ 0.1, CYP2C9 inh 100.0*, Cav3 T inh -2.99, CYP2C19 inhib 94.3* and CYP2C9 act 0.
Screening CC(Oc1ccccc1)C(=O)Nc1cccc(F)c1 (stereo not given) returned CYP2C19 activ 0.6, CYP2C9 inh 24.0, Cav3 T inh -1.3, CYP2C19 inhib 38.3 and CYP2C9 act 0.8.
Screening Cc1cc(NC(=O)c2noc3c2CCCC3)no1 returned CYP2C19 activ 1.1, CYP2C9 inh -11.8, Cav3 T inh 0.72, CYP2C19 inhib -10.2 and CYP2C9 act 1.1.
For CC(C)(C)n1nc2c(c1NC(=O)COc1ccc3ccccc3c1)CS(=O)C2 (stereo not given) the results were CYP2C19 activ 0.7, CYP2C9 inh 10.5, CYP2C19 inhib 34.7 and CYP2C9 act 0.9.
`COCCOC(=O)C1=C(N)OC2=C(C(=O)CCC2)C1c1cccnc1` (stereo not given) gave CYP2C19 activ 0.4, CYP2C9 inh -2.1, Cav3 T inh -0.903, CYP2C19 inhib 60.9* and CYP2C9 act 1.
Screening O=C(CSc1nc(-c2ccco2)cc(C(F)(F)F)n1)Nc1ccc2c(c1)OCO2 returned Cav3 T inh -2.21.
CS(=O)(=O)N(Cc1ccccc1)c1ccc(C(=O)N2CCc3ccccc3C2)cc1 was read as CYP2C19 activ 0.5, CYP2C9 inh 63.3*, Cav3 T inh -1.27, CYP2C19 inhib 46.1 and CYP2C9 act 0.4.
Screening CN(CC(=O)NCc1ccccn1)S(=O)(=O)c1ccccc1 returned CYP2C19 activ 0.8, CYP2C9 inh 12.7, Cav3 T inh 1.27, CYP2C19 inhib 20.5 and CYP2C9 act 0.9.
Screening CSc1nc(N)nc(SCC(=O)OC(C)C)c1C#N returned CYP2C19 activ 0.9, CYP2C9 inh 56.6*, Cav3 T inh -0.437, CYP2C19 inhib 11.0 and CYP2C9 act 0.4.
Screening O=C1CC(c2ccco2)Cc2nc(N3CCc4ccccc4C3)ncc21 (stereo not given) returned CYP2C19 activ 0.1, CYP2C9 inh 97.8*, Cav3 T inh -1.27, CYP2C19 inhib 95.0* and CYP2C9 act 0.
CN(C)c1ccnc(SCc2ccccc2Cl)c1C#N was read as CYP2C19 activ 0.3, CYP2C9 inh -4.2, Cav3 T inh 0.562, CYP2C19 inhib 70.1* and CYP2C9 act 1.
For CCCCCn1cnc2sc(-c3ccccc3)cc2c1=O the results were CYP2C19 activ 0.6, CYP2C9 inh 58.3*, Cav3 T inh -1.04, CYP2C19 inhib 44.3 and CYP2C9 act 0.4.
`N#Cc1sc2nc(-c3cccs3)cc(-c3ccc(Cl)cc3)c2c1N` gave CYP2C19 activ 0.8, CYP2C9 inh 17.2, Cav3 T inh -4.55, CYP2C19 inhib 18.9 and CYP2C9 act 0.8.
